KDM5B inh: Primary screen for KDM5B Histone Demethylases FDH-coupled qHTS. Lysine-specific demethylase 5B (Homo sapiens), Q9UGL1. KDM5B demethylase, FDH-coupled NADH fluorescence (FDH is formaldehyde dehydrogenase). Potency, µM (titrated, usually from 57.7 µM), usual class: inhibitors. hit rate 2.6% among 220,000; active = well fitted inhibition curve with a large enough effect; note: nearly all actives have a fitted effect of over 70% in size
Target sequence (Q9UGL1 whole entry, looked up): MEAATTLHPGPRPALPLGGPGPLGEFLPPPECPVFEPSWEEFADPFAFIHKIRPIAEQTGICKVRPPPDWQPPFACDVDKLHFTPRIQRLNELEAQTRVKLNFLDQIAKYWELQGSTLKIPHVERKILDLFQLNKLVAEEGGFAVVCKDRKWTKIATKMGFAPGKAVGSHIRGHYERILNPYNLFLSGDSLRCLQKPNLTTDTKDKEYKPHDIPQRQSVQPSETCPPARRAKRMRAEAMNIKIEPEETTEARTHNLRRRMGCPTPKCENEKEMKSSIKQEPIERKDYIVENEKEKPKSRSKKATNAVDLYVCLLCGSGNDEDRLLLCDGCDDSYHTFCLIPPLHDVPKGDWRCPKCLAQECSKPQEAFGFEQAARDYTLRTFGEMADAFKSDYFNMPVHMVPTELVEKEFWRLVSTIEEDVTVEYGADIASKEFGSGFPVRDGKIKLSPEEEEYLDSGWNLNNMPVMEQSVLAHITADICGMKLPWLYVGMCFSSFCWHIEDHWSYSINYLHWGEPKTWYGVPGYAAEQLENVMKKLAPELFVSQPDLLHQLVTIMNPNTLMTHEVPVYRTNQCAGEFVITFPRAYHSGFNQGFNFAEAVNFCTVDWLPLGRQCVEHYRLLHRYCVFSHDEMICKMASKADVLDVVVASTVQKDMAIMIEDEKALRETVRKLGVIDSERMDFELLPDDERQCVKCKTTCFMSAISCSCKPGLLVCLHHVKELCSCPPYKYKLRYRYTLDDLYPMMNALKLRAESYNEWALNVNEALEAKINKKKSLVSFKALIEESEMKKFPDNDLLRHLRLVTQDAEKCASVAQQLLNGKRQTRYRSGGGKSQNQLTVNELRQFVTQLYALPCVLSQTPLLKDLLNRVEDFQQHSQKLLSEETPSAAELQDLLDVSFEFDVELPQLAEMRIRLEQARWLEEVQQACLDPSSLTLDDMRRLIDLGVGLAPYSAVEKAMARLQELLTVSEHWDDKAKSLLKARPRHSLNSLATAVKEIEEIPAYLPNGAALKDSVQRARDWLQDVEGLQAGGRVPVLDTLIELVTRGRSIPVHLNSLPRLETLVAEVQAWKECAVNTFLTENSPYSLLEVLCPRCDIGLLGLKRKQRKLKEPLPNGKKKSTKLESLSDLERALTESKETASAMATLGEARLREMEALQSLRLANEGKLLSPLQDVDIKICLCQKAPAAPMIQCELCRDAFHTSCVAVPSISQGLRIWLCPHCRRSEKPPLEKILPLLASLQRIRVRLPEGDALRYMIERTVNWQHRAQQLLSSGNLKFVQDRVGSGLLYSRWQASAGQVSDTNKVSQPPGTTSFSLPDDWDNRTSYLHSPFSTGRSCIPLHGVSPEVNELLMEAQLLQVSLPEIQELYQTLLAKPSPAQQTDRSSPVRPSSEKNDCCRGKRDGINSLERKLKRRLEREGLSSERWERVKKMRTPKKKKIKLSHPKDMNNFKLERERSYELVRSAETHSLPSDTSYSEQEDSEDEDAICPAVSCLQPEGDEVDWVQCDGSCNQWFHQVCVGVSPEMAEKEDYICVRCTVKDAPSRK
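Measured: NADH fluorescence change, 30 min, RT. System: KDM5BΔAP 200 nM final, H3K4me3 peptide, α-KG, Fe(II), ascorbate, NAD⁺ plus FDH, pH 7.5 HEPES. Compounds: titrated, 10 min pre-incubation with enzyme.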
Large screens that a line does not name were inactive. Only a selection was taken, and hits are over-represented in it overall.

C=CCN(CC=C)C(=O)CSc1nnc(-c2c[nH]c3ccccc23)o1	none
COc1ccc(C(=O)N2CCC3(CC2)NC(=O)N(c2cccc(F)c2)N3)cc1	none
O=C(C1CCCC1)N1CCC(CCOc2ccc(F)cc2)C1 (configuration not stated)	none
CCNC(=O)NC(=O)CN(Cc1ccc(C)cc1)C1CC1	none
Cc1cn2nc(C(=O)Nc3ccccc3)cc2c(N(C)Cc2ccccc2)n1	KDM5B inh 28µM
COC(=O)C(C#N)c1nc2ccccc2nc1NCC(C)C (configuration not stated)	none
O=C(NCC#Cc1cccc(C(F)(F)F)c1)NC1CCN(Cc2ccccn2)CC1	none
Cc1cc(C)cc(NC(=O)C(Sc2ccc(S(=O)(=O)N3CCOCC3)cn2)c2ccccc2)c1 (configuration not stated)	none
Oc1c(Cl)cc(Cl)cc1Br	none
O=C(C1CCCC1)N1CCC(Oc2cnc3c(ccn3-c3cncnc3)c2)CC1	none
C=CCNc1oc(/C=C/c2cccc(OC)c2)nc1C#N	none
COc1ccc(-c2cnc(NC(=O)Cc3ccccc3)c3c2CCO3)cn1	none
O=C(Nc1ccc(SC(F)F)cc1)c1cc(-c2ccccc2)nc2ccccc12	none
COCCOc1ncccc1-c1noc([C@@H]2CCCN2C2CCN(C(C)=O)CC2)n1	none
O=C(O)C(c1c[nH]c2ccc(Cl)cc12)N1CCN(Cc2cccnc2)CC1 (configuration not stated)	none
Cn1ccc2c(C(=O)NCc3cccnc3)nc(-c3cncnc3)cc21	none
CN1CCC(Cn2ccc3c(N4CCOCC4)nc(-c4cccc(N5CCOCC5)c4)cc32)CC1	none
Cc1nc(-c2ccccc2)sc1CCNC(=O)C(=O)Nc1ccc2c(c1)OCCO2	none
COc1ccc(OC)c(CNC(=O)c2noc(-c3ccc(C)cc3)n2)c1	none
Cc1ccc(-c2cc3c(ccn3C)c(C(=O)NCc3cccnc3)n2)cn1	none
CCCCOC(=O)c1ccc(NC(=O)c2cc(=O)c3cc(C)cc(C)c3o2)cc1	none
O=C(CCn1nnc2ccccc21)OCC(=O)c1ccccc1	none
O=C(CCC[C@H]1NC[C@@H]2CC1CN(Cc1ccccc1)C2)N1CCCCC1	none
COc1ccccc1CNC(=O)CCC[C@H]1NC[C@@H]2C[C@H]1CN(Cc1ccccc1)C2	KDM5B inh 4.47µM
Cc1nc(CN2C[C@H](C(=O)Nc3ccccc3)C[C@@H]2c2ccc(F)cc2)cs1	KDM5B inh 35µM
CSCC(=O)N[C@H]1CCN2C(=O)c3cc(-c4ccc(Cl)cc4)ccc3NC(=O)[C@H]12	KDM5B inh 28µM
COc1ccc(CN2CCNc3cc(Nc4ccccc4)ncc3C2)cc1O	KDM5B inh 28µM
Cc1ccc(NC(=O)Cn2c(-c3ccc(Cl)cc3)nc(C)c(CCO)c2=O)cc1	none
CN(C)C[C@@H]1CN(c2ccncn2)C[C@H]1NC(=O)c1nccc2ccccc12	none
COc1ccc(-c2cc(C(=O)NCC[S+](C)(=O)[O-])c3c(c2)N(C)CCO3)cn1	KDM5B inh 32µM
CC(=O)N[C@@H]1C=C[C@@H](c2c(C)nn(-c3ccc(C(F)(F)F)cc3)c2C)C1	none
Cc1cc(C)c(CNC(=O)c2cc(-c3ccccc3C)cc3c2OCCN3C)c(=O)[nH]1	KDM5B inh 40µM
Cc1oc(-c2ccccc2)nc1CC(=O)Nc1ccc(F)cc1F	none
COC(=O)c1ccc(-c2ccc(C=O)o2)cc1	none
CN(C)C(=O)c1ccc(-c2cnc3[nH]cc(CC(=O)N4CCOCC4)c3c2)cc1	none
CCCCCCCCSCCC(=O)O	none
COCCCNC(=O)c1c[nH]c2ncccc12	none
CN(C)CC(=O)N1CCC2(CC1)NCCc1c2[nH]c2ccccc12	none
Cc1c(C(=O)N2CCOC(CCCC(C)C)C2)cnc2cc(=O)[nH]n12 (configuration not stated)	none
Cc1cc(C)n(CC(=O)N[C@@H]2CN(c3ncccn3)C[C@H]2CN(C)C)n1	KDM5B inh 28µM
Fc1ccc(CNC(=S)NCCc2ccccc2)cc1	none
Cc1cc(C(=O)NCc2ccnc(N3CCCC3)c2)on1	none
O=C(NCc1ccc(F)cc1)c1nc(-c2cc(Cl)cc(Cl)c2)c2ccccn12	none
COCCNc1ncccc1-c1noc([C@@H]2CCCN2C2CCOCC2)n1	KDM5B inh 39.8µM
COc1ccc(C(=O)N[C@H]2CO[C@H]3[C@@H]2OC[C@@H]3n2nnnc2-c2ccc3c(c2)OCO3)cc1	none
CCOC(=O)c1sc(NC(C)CC)nc1C(F)(F)F (configuration not stated)	none
O=C(O)CNC(=O)Cn1ccc2ccc(OCc3ccccc3)cc21	none
O=C1c2cc(N3CCOCC3)nc(-c3ccccc3)c2CN1Cc1ccccc1	KDM5B inh 31.6µM
CCCc1cc(=O)oc2cc(OS(=O)(=O)c3ccc(F)cc3Cl)ccc12	none
C[S+](=O)([O-])c1cccc(-c2nccc3c(=O)cc(N4CCOCC4)oc23)c1	KDM5B inh 28.2µM
Cc1cccc(N2CCN(CC(=O)N3C[C@@H](C)[C@](O)(C4CCC4)C3)CC2)c1	none
CCOC(=O)CSc1nc2c(c(=O)[nH]c(=O)n2C)n1Cc1cccc(C)c1	none
O=c1nc(-c2ccc(Cl)cc2)c2ccccc2[nH]1	none
S=C(NCCc1ccccc1)Nc1ccc(Sc2ccc(Br)cc2)cc1	none
Cc1ccc(-n2nc(C)c3c(C(=O)NC4CCN(Cc5ccccc5)CC4)cc(C)nc32)cc1	none
C=CCOc1ccccc1N	none
O=C(CC1CCCCC1)Nc1nc(-c2c[nH]c3ccccc23)cs1	none
COc1cccc(-c2noc(CCCc3nc(-c4cccnn4)no3)n2)c1	none
Fc1ccc(CNC(=S)NCCc2ccc(Cl)cc2)cc1	none
CCCc1cc(=O)n2nc(N(C)CC(=O)Nc3cccc(Cl)c3C)sc2n1	none
CCc1ccc(C(=O)N(Cc2ccccn2)C2CC2)s1	none
Cc1cc2cc(-c3c(C)noc3C)nc(Nc3ccccc3)c2o1	KDM5B inh 40µM
Cc1sc2ncnc(N3CCCCC3)c2c1-c1ccc(Cl)cc1	none
CCN(CC)c1ccc(C(=O)NCc2nnc3ccc(-c4ccc(C)cc4)nn23)cc1	none
COc1ccc(NC(=O)Cn2c(C(=O)c3ccc(Cl)cc3)nc3ccccc32)cc1OC	none
Cc1nc(-c2ccc(F)cc2)n(CC(=O)NCc2ccc3c(c2)OCO3)c(=O)c1CCO	none
Cn1nccc1-c1nccc2c(=O)cc(N3CCOCC3)oc12	KDM5B inh 35.5µM
O=C(Nc1nc(-c2ccccn2)cs1)C1CC(=O)N(c2ccccc2Cl)C1 (configuration not stated)	none
COc1ccc(-c2nc(Cn3ncc4ccccc4c3=O)co2)cc1	none
CC[C@H]1COCCN1C(=O)c1csc(Cc2ccccc2)n1	none
O=C(Nc1ncc(-c2cccc(F)c2)c2c1OCC2)c1ccncc1	none
CCC(C)NC(=O)c1ccc2c(c1)OCCCO2 (configuration not stated)	none
CC(O)CNc1nc(-c2ccsc2)nc2ccccc12 (configuration not stated)	none
Cc1cn2nc(C(=O)NCCCc3ccccc3)cc2c(=O)[nH]1	none
CC(C)c1nc2c(c(-c3ccc(O)cc3)n1)CN(Cc1ccc(OC(F)(F)F)cc1)CC2	KDM5B inh 18µM
Cc1noc(C)c1-c1cc2c(c(-c3ccc(F)c(Cl)c3)c1)C(=O)N(C)C2	none

From PubChem BioAssay
